High-throughput results (PubChem BioAssay)
m5-HT2A agonist: mouse HTR2A agonism via beta-arrestin recruitment. P35363. CHO-K1 mHTR2A beta-arrestin complementation, luminescence; percent of 30 µM serotonin response. activation, % at 7.6 µM. 360,000 compounds, 0.66% hits;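 active means activation above a run cutoff, the mean activation of all tested compounds plus 3 SD, cut at about 14% in these data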;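 further: 0% = plate median of compound wells and 100% = 30 µM serotonin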
Exocytosis inh: lytic granule exocytosis inhibition. AID 651702. TALL-104 LAMP-1 surface exposure, flow cytometry; cells stimulated with thapsigargin and PMA. inhibition, % at 10 µM. 360,000 compounds, 0.66% hits;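 active means inhibition above about 55%, limit read from the data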
NTR1 agonist: NTR1 (human) agonism; NTR1-U2OS beta-arrestin-GFP spot imaging, agonist mode; activation, % at 20 µM; 330,000 compounds, 0.17% hits;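 active means activation at or above 40% of the spot to cytoplasm intensity ratio, with at least 20 cells analyzed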;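 further: 0% = DMSO without peptide and 100% = 100 nM NTR1 peptide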
ABHD5-PLIN5 inh: inhibitors of human ABHD5-perilipin-5 interaction; Q00G26+Q8WTS1; Split G. princeps luciferase complementation, luminescence, 4 h; inhibition, % at 4 µM; 360,000 compounds, 0.78% hits; AID 602281;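 active means inhibition above the mean inhibition across every tested compound plus 3 SD, cut at about 22% in these data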;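 further: 0% = DMSO only wells and the 100% control is not disclosed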
Beta2AR agonist: human beta-2 adrenergic receptor agonism by FAP; response, % (no concentration beside the values); Am2.2-beta2AR cells, FAP receptor internalization, flow cytometry; 340,000 compounds, 0.43% hits; AID 504454;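 active means response above a set limit, near 3 SD of response in nonfluorescent compounds, cut at about 42% in these data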
Target sequence (P07550 whole entry, looked up): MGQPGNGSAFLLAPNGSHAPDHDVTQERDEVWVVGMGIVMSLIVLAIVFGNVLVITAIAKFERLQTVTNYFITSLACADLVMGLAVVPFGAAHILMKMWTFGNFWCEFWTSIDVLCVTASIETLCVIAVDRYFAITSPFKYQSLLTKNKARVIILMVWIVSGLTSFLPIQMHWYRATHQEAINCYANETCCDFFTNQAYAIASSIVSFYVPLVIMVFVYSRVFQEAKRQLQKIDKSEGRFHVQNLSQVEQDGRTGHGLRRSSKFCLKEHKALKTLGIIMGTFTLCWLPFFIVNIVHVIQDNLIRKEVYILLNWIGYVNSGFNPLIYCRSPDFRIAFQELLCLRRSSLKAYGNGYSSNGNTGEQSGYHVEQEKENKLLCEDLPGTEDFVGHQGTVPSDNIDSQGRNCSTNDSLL
ABHD5 PLIN5 conf: confirmation of human ABHD5-PLIN5 interaction inhibitors | shares compounds with ABHD5-PLIN5 inh | AID 651612 | biochemical ABHD5-PLIN5 interaction, luminescence | inhibition, % at 4 µM | 2,200 compounds, 67% hits; in the data active means inhibition above about 23%;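 further: 0% = DMSO vehicle wells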
HNF4 split-luc: counter-screen for ABHD5-PLIN5 inhibitors: HNF4 split-luciferase | shares compounds with ABHD5-PLIN5 inh | HNF4 dimerization, luminescence, biochemical | inhibition, % at 4 µM | 2,200 compounds, 77% hits | AID 651674;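 active means mean inhibition across replicate wells exceeding the computed hit threshold, cut at about 13% in these data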;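 further: light from luciferase halves that rejoin when HNF4 fusion proteins dimerize; 0% = DMSO only wells and the 100% control is not given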
Active calls of the source: *; · = not tested or not shown; ! = repeats disagree. Compounds with a hit are over-represented: about 2.3% of the library has one in this group of screens.

SMILES | m5-HT2A agonist | Exocytosis inh | NTR1 agonist | ABHD5-PLIN5 inh | Beta2AR agonist | ABHD5 PLIN5 conf | HNF4 split-luc
O=C(/C=C/c1ccc(Cl)cc1)c1cccnc1 | 4 | 3 | 5 | 80* | -9 | 96* | 100*
COc1ccc(CN(C)C(=O)c2cccc(S(=O)(=O)N3CCCc4ccccc43)c2)c(OC)c1OC | -1 | 1 | · | 2 | 6 | · | ·
O=C(Cn1cc(Br)ccc1=O)Nc1ccc2c(c1)OCO2 | -4 | -3 | -2 | -6 | -7 | · | ·
O=C1/C(=C\c2ccco2)NC(=S)N1c1ccccc1 | 11 | 24 | 1 | 25* | -11 | 30* | 44*
CC(C)c1ccc(OCC(=O)N2CCN(C(=O)c3ccco3)CC2)cc1 | -5 | 2 | -1 | 6 | -8 | · | ·
CCN(CC)S(=O)(=O)c1ccc(O)c(NC(=O)CN2CCc3ccccc3C2)c1 | -2 | 0 | 2 | -5 | -1 | · | ·
Cc1ccc(/C=C2/N=C(c3ccccc3)NNC2=O)cc1 | -1 | 0 | -1 | -1 | 2 | · | ·
C=CCN1C(=O)N/C(=C/c2ccc(C)o2)C1=O | -1 | 21 | 0 | 31* | 9 | 14 | 88*
COc1ccc(S(=O)(=O)Cc2ccc(C(=O)NCc3ccccc3)o2)cc1 | 0 | -10 | -1 | -3 | 1 | · | ·
Cc1c(P(=S)(c2ccccc2)c2ccccc2)[n+]2ccccc2n1CCc1ccccc1 | 2 | 14 | · | 10 | · | · | ·
CN(C)CCOc1ccc(/C(=C(/CCCl)c2ccccc2)c2ccccc2)cc1 | -7 | 14 | 1 | 46* | 36 | 75* | 35*
COc1ccc(CNC(=O)c2nc(S(=O)(=O)Cc3ccccc3)ncc2Cl)cc1 | -17 | -26 | 21 | 41* | 28 | 89* | 103*
Cc1[nH]c2ccccc2c(=O)c1C(=O)/C=C/c1ccccc1 | 1 | -1 | 5 | 32* | 3 | 63* | 56*
CCN1CCN(CC2COc3ccccc3O2)CC1 (stereo not drawn) | -2 | 8 | 1 | -2 | -5 | · | ·
Clc1ccc(C[n+]2csc3ccccc32)cc1 | 1 | 47 | · | -3 | 7 | · | ·
CCCc1ccc(C2C3=C(CC(C)(C)CC3=O)NC3=C2C(=O)c2ccccc23)cc1 (stereo not drawn) | -13 | 2 | 5 | 42* | 12 | 66* | 75*
O=C(Nc1ccc(N2CCCC2)cc1)c1ccc(Cl)cc1Cl | -1 | 2 | -2 | -2 | 0 | · | ·
C#CCOCCOCCOCCNc1nc(N2CCN(C(=O)CCCCCCCCCCNC(=O)[C@@H](CCSC)n3cc(CCO)nn3)CC2)nc(N2CCN(C(=O)CCCCCCCCCCNC(=O)[C@H](CCSC)n3cc(CCO)nn3)CC2)n1 | 0 | 0 | 2 | 44* | 7 | 9 | -20
COc1cc(C=O)ccc1OC(=O)Nc1ccccc1 | 0 | -1 | 2 | -4 | 0 | · | ·
O=C(/C=C/c1ccc(Br)cc1)c1ccc(NC2=NCCCS2)cc1 | -9 | 17 | 11 | 89* | 33 | 95* | 84*
CCn1c(C)c(C)c2cc(C(=O)NCCc3ccco3)ccc21 | 0 | 4 | 0 | 30* | 16 | 10 | 16*
Cc1cccc(-c2nc(Nc3ccc(N4CCOCC4)cc3)c3ccccc3n2)c1 | -3 | 4 | 17 | 6 | -3 | · | ·
COc1ccc(C(=O)NNC2=NCCCCC2)cc1 | -3 | 4 | 2 | 0 | -3 | · | ·
CC(=O)Oc1ccc(OC(C)=O)c2c1CC(C)=C(C)C2 | 5 | 49 | 0 | 31* | 21 | 32* | 24*
CCCc1ccc(S(=O)(=O)N2CCN(C(C)C(=O)NCc3ccccc3)CC2)cc1 (stereo not drawn) | 4 | 0 | 0 | 0 | 1 | · | ·
SMILES | m5-HT2A agonist | Exocytosis inh | NTR1 agonist | ABHD5-PLIN5 inh | Beta2AR agonist | ABHD5 PLIN5 conf | HNF4 split-luc
CCCN(C(=O)c1cc(S(=O)(=O)N2CCN(CC)CC2)ccc1Cl)C1CCS(=O)(=O)C1 (stereo not drawn) | 9 | 7 | · | 26* | 9 | 4 | 3
COc1cc(C(C2C(=O)CC(C)(C)CC2=O)C2C(=O)CC(C)(C)CC2=O)ccc1OC(C)=O | 7 | -3 | 2 | 25* | 0 | 37* | 33*
COc1ccc(/C=C/c2c([N+](=O)[O-])c(=O)n(C)c(=O)n2C)cc1OC | 3 | -2 | 1 | -6 | 10 | · | ·
COc1cc2c(cc1NC(=O)CC1SC(N3CCCC3)=NC1=O)oc1ccccc12 (stereo not drawn) | -4 | 0 | 1 | 29* | 5 | 16 | 10
O=C(c1ccc(F)cc1)C(CN1CCOCC1)c1ccccc1 (stereo not drawn) | 1 | 9 | 24 | 38* | 12 | 29* | 99*
CC[n+]1ccc(/C=C/c2ccc(N(C)C)cc2)c2ccccc21 | -14 | -6 | · | 28* | -119 | 32* | 33*
O=C(Nc1ccc(N2CCN(c3ccc(C(F)(F)F)cn3)CC2)nc1)c1cccs1 | -3 | -3 | 1 | -5 | -10 | · | ·
COc1cc(Cl)ccc1OC1(C)CCN(Cc2ccc3ccccc3c2)C1 (stereo not drawn) | -5 | 11 | · | -1 | · | · | ·
C/C(=N/NS(=O)(=O)c1cccc([N+](=O)[O-])c1)c1ccncc1 | -4 | -1 | 0 | -4 | -6 | · | ·
Cn1cnc([N+](=O)[O-])c1S(=O)(=O)Oc1cccc2ccccc12 | -2 | 3 | · | 76* | 21 | 76* | 106*
COC1CC(C)C(OC)c2cc(O)cc(c2O)NC(=O)C(C)=CC=CC(C)C(OC(N)=O)C(C)=CC(C)C1OC (stereo not drawn) | 3 | -10 | · | 43* | 1 | 52* | 93*
O=c1[nH]sc2ccccc12 | 5 | 46 | · | 65* | 3 | 66* | 109*
COc1cccc(CC2(CO)CCCN(Cc3ccc(-c4ccco4)cc3)C2)c1 (stereo not drawn) | -5 | 3 | -1 | 24* | 8 | 22* | 32*
CCOC(=O)/C(=C/c1ccc(OC(F)F)cc1)C1=Nn2c(nnc2-c2ccc(Cl)cc2)SC1 | 0 | 0 | · | 42* | 27 | 101* | 91*
O=C(/C=C/c1ccccc1)CC(O)(c1ccccc1)C(F)(F)C(F)F (stereo not drawn) | 2 | 9 | 22 | 82* | 33 | 98* | 77*
C(=C\c1ccco1)/C1=NN(c2ccccc2)C(c2ccco2)C1 (stereo not drawn) | -5 | 2 | 0 | 34* | -10 | 27* | 18*
Cc1ccc(/C=C2/CNC/C(=C/c3ccc(C)cc3)C2=O)cc1 | -3 | 30 | · | 96* | 2 | 100* | 94*
CCOC(=O)N1CCC(NC(=O)CCCN2C(=O)CSc3ncccc32)CC1 | -1 | 1 | 1 | 0 | 4 | · | ·
Cc1cc(NC(=O)Nc2cccc(C)c2C)no1 | 4 | -4 | 1 | 6 | 0 | · | ·
Cc1ccc(OCC(=O)NN=C2C3CC4CC(C3)CC2C4)cc1 | -1 | -10 | 4 | 0 | 4 | · | ·
